Assay results published in PubChem BioAssay.
Inconclusive results are not listed. Calls of active or inactive are those of the source. Unless noted, no cut-off is given here; in the data, nearly all actives have AC50 up to about 26 µM. Bridge positions count the residues as written; N and C are the ends. Square brackets hold non-standard residues; d marks the D form. Peptide text beside a SMILES is read from it. * marks the point of attachment. X2 = CCC(C)C(N)C1=NC(C(=O)*)CS1; dOrn = NCCC[C@@H](N)C(=O)O

Columns and labels:
[1] = growth inhibition of DIPG glioma cells, dose response, cell-based, SU-DIPG-XIII, MIPE5.0, CellTiter-Glo, qHTS (AID 1347064; cut-off not given, nearly all actives have AC50 up to about 23 µM;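 for AC50: cells exposed to compound for 48 hours before the viability read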); conditions: SU-DIPG-XIII viability, CellTiter-Glo ATP luminescence
[2] = viability loss in pontine glioma line – cell-based, SU-DIPG-XXV, MIPE5.0, CellTiter-Glo, qHTS, dose response (AID 1347065); conditions: CellTiter-Glo ATP luminescence;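 note: cells exposed to compound for 48 hours before ATP readout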
[3] = SU-DIPG-XXV glioma cell viability, MIPE5.0 library, qHTS (AID 1347068; cut-off not given, nearly all actives have IC50 up to about 30 µM)
[4] = sensitizers of A549 cells to miR-34 induction, primary screen, imaging, A549 dox-inducible miR-34, nuclei and caspase counts (AID 1347080;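 active = compounds whose cell count with miR-34 switched on is under 0.7 times the count with it off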); conditions: A549 miR-34 inducible, Hoechst nuclei count, 48 h
[5] = survival rescue of mitochondrial mutant cells in low glucose, primary screen, MELAS cybrids, Rieske KO mouse fibroblasts, CellTiter-Glo (AID 1508586;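 active = mean z-score across replicates of 1.96 or higher in either the MELAS or the Rieske mutant cell line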;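 note: z relative to plate mean and SD of compound and empty wells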)
[6] = JHH-DIPG-1 glioma cell viability, MIPE5.0 library, CellTiter-Glo luminescence, qHTS (AID 1347067); conditions: JHH-DIPG-1 glioma viability, CellTiter-Glo ATP luminescence;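 note: cells exposed to compound for 48 hours before readout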
[7] = hESC survival regulators, cell-based (AID 493140; call rule not given here;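 note: cells exposed to compounds for four days before counting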); conditions: human embryonic stem cell survival screen; stronger effect = higher value
[8] = liver-stage malaria parasite growth inhibition, primary screen, cell-based, HepG2, luciferase luminescence, HepG2 viability (AID 624349; in the data active = parasite load remaining mostly below about 12%, no sharp cut-off; inactive = mostly above about 10%;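 note: 100% = mean of DMSO negative control wells on the same plate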); conditions: P. berghei liver stage in HepG2, luciferase luminescence, concentration not given here; parasite load remaining: stronger effect = lower value; viability: measured here: HepG2 viability without parasites
[9] = stronger effect = lower value, cell number ratio, induced over uninduced
[10] = measured here: relative caspase fold change +Dox/-Dox
[11] = measured here: total cells with miR-34 induction, stronger effect = lower value
[12] = measured here: total cells without miR-34 induction
[13] = MELAS cybrid survival, CellTiter-Glo 48 h, stronger effect = higher value
[14] = Rieske KO mouse fibroblast survival, CellTiter-Glo 72 h

## O=C(NNc1ccccc1)c1ccncc1
[1]
  outcome: inactive
[2]
  outcome: inactive
[3]
  outcome: inactive
[4]; [9]
  fold change: 0.922 (inactive)
[4]; [10]
  fold change: 0.452
[4]; [11]
  cell count: 7960
[4]; [12]
  cell count: 8630
[5]; [13]
  z-score: -0.433 (inactive)
[5]; [14]
  z-score: -1.65

## Oc1ccc(C2CCN(c3ccnc4ccccc34)CC2)cc1O
[1]
  AC50: 16.6 µM (active)
[6]
  AC50: 20.9 µM (active)

## COc1cc(N2CCN(C)CC2)ccc1Nc1nccc(-c2cn(C)c3cnccc23)n1
[1]
  AC50: 10.5 µM (active)
[2]
  AC50: 13.2 µM (active)
[6]
  AC50: 18.6 µM (active)
[3]
  outcome: inactive
[4]; [9]
  fold change: 0.785 (inactive)
[4]; [10]
  fold change: 1.02
[4]; [11]
  cell count: 4990
[4]; [12]
  cell count: 6360
[5]; [13]
  z-score: 1.95 (inactive)
[5]; [14]
  z-score: -5.23

## C=C1[C@H](OC(=O)/C=C(\C)CC)C[C@@H](C(C)C)[C@@H]2[C@H]([C@@H](C)OC(C)=O)C(=O)C[C@@H]12
[1]
  AC50: 18.6 µM (active)
[6]
  AC50: 18.6 µM (active)
[3]
  outcome: inactive

## CCC(C)C(N)C1=NC(C(=O)N[C@@H](CC(C)C)C(=O)N[C@H](CCC(=O)O)C(=O)N[C@H](C(=O)N[C@H]2CCCCNC(=O)[C@H](CC(N)=O)NC(=O)[C@@H](CC(=O)O)NC(=O)[C@H](Cc3cnc[nH]3)NC(=O)[C@@H](Cc3ccccc3)NC(=O)[C@H]([C@@H](C)CC)NC(=O)[C@@H](CCCN)NC2=O)[C@@H](C)CC)CS1 (some centres not stated) (X2-L[dE]IK[dOrn]I[dF]H[dD]N; lactam 4-C)
[7]
  survival: 9.33 (inactive)
[8]
  parasite load remaining: 69.3% (inactive)
  viability: 103%
[1]
  outcome: inactive
[2]
  outcome: inactive
[6]
  outcome: inactive
[3]
  outcome: inactive
[4]; [9]
  fold change: 0.898 (inactive)
[4]; [10]
  fold change: 1.36
[4]; [11]
  cell count: 9810
[4]; [12]
  cell count: 10900
[5]; [13]
  z-score: 0.499 (inactive)
[5]; [14]
  z-score: -0.0886
